Pf growth 96h = P. falciparum growth inhibition at 96 hour, primary screen for plastid delayed-death inhibitors; 6.9% of 320,000 active; Potency, µM (top dose mostly 28.7 µM), most hits filed as inhibitors; AID 504834; P. falciparum luciferase reporter growth, 96 h
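96 h incubation, 37 C, 5% CO2, of luciferase-reporter P. falciparum-infected RBCs (2% hematocrit, 0.05% parasitemia final) with test compounds; endpoint luminescence.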
AMA1-RON2 inh = inhibitors of Plasmodium falciparum AMA1-RON2 interaction; AlphaScreen AMA1-biotinylated RON2 peptide binding; Potency, µM (titrated, usually from 58.2 µM), actives largely listed as inhibitors; 0.2% of 360,000 active; AID 720542; also: nearly all actives have a fitted effect of over 45% in size
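AMA1 (3D7) with his tag at 25 nM final met compounds first, then biotinylated RON2 peptide at 25 nM; detection used donor plus acceptor beads, 10 µg/mL apiece, read by AlphaScreen after 30 min at room temperature.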
Pf growth 48h = inhibits P. falciparum growth in the first generation, 48 h. P. falciparum luciferase growth in erythrocytes, 48 h. Potency, µM (doses to about 28.7 µM), actives largely listed as inhibitors. 5.9% of 310,000 active. AID 504832
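Erythrocytes infected with P. falciparum carrying an integrated firefly luciferase reporter (2% hematocrit, 0.1% parasitemia final) were exposed to compounds in RPMI 1640 with 0.5% Albumax at 37 C, 5% CO2. Growth inhibition was scored as reduced luminescence.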
HCV inhibitor = blocks hepatitis C virus; Potency, µM (doses to about 41.8 µM), usual class: inhibitors; 3.4% of 340,000 active; Huh7.5.1 HCVcc-Cre infection, luciferase reporter, 44 h
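Infectious HCVcc-Cre (~0.5 moi) was added to cells just after compound, with cells seeded 4 h earlier at 1,000 per well. Luciferase activity after 44 h culture reported infection; substrate was incubated 15 min at room temperature before reading.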
Hits are given with their value; – = inactive; ? = inconclusive; · = not tested or not shown; [ ] = dose if it differs, or a comment. An excerpt weighted towards active compounds, which were near 11% of everything screened. Calls follow the shape of the dose curve; as a rule, active = well fitted curve in the direction sought with a large enough effect; inconclusive = small, poorly fitted or top-dose-only effect, or another doubt; inactive = no such curve, though single readings can be large; an effect the other way counts as inactive or inconclusive.

SMILES	Pf growth 96h	AMA1-RON2 inh	Pf growth 48h	HCV inhibitor
CCOC(=O)c1csc(NC(=O)c2ccc(OCC)cc2)n1	–	–	–	2.51µM
CN(Cc1nc2ccccc2c(=O)[nH]1)C(=O)c1cc(C2CC2)nn1-c1ccccc1	?	–	?	?
CC(C)(C)NCC(O)c1cc(Cl)c(N)c(C(F)(F)F)c1 (stereo not given)	8.49µM	·	13.5µM	·
COC(=O)C1=CN(Cc2ccc(OC)cc2)C=C(C(=O)OC)C1c1ccsc1	–	–	7.38µM	–
COc1cccc(NC(=O)c2ccc3c(c2)N(C)CCS3)c1	7.38µM	–	–	10µM
CCc1ccc(NC(=O)c2cnn3ccccc23)cc1	1.2µM	–	·	–
COc1cc(NC(=O)c2cccs2)c(C(=O)OCC(=O)c2cc(C)n(-c3ccccc3)c2C)cc1OC	?	–[11.6 µM]	?	–
O=c1c(S(=O)(=O)c2ccc(Cl)cc2)cn(Cc2ccccc2)c2ccc(F)cc12	12µM	–	?	–
O=C1C2C3C=CC(CC3)C2C(=O)N1c1ccccc1[N+](=O)[O-] (stereo not given)	–	–	–	–
COc1ccc(C(=O)c2ccc(N3CCN(C(=O)c4ccc(F)cc4)CC3)c(F)c2)cc1Br	–	–	·	?
Cc1cc(S(=O)(=O)Nc2ccc(C(=O)NCC3(N4CCCCC4)CCCCC3)cc2)ccc1F	13µM	–	?	–
O=C(O)/C=C/C(=O)c1ccc2c(c1)NC(=O)CO2	3.3µM	–	1.9µM	–
C/C(=N/Nc1ccccc1[N+](=O)[O-])c1ccc(C)c([N+](=O)[O-])c1	–	–	?	–
Cc1cc(N2CCOCC2)nc(NCc2ccccc2)n1	–	–	·	13µM
C=CCn1c(SCC(=O)NC(=O)c2cccc([N+](=O)[O-])c2)nnc1-c1ccccc1	–	–	–	–
CC1(C)[C@H]2CC=C(CN3CCC(N4CCC(C(=O)N5CCCC5)CC4)CC3)[C@@H]1C2	–	–	?	31.6µM
CCn1cc(S(=O)(=O)NCCc2ccc(OC)c(OC)c2)cn1	–	–	–	–
CC(=O)c1ccc(S(=O)(=O)NCc2ccc(C(=O)NCC(c3ccccc3)N(C)C)cc2)cc1 (stereo not given)	?	–	13µM	?
COc1cc(C(=O)OCCCc2cc3ccccc3c(=O)o2)cc(OC)c1OC	?	–	–	–
O=[N+]([O-])c1cc(S(=O)(=O)C(F)(F)F)ccc1N1CCN(c2ccccc2)CC1	?	?	–	–
COc1ccc(-n2c(C)cc(C(=O)COC(=O)c3cc(NC(=O)c4cccs4)c(OC)c(OC)c3)c2C)cc1	?	–	1.9µM	–
COc1ccc(S(=O)(=O)N2CCOC2CNC(=O)C(=O)NCc2ccccn2)cc1OC (stereo not given)	·	–	·	·
CN(CCC#N)C(=O)COC(=O)c1ccccc1C(=O)c1ccc(Cl)c([N+](=O)[O-])c1	–	–	–	2.8µM
C[C@@H]1CN([C@@H](C)CO)C(=O)CCCn2nncc2CO[C@H]1CN(C)C(=O)c1ccc2ccn(C)c2c1	·	–	·	·
Cc1c(OC(C)C(=O)NCCCn2ccnc2)ccc2c3c(c(=O)oc12)CCC3 (stereo not given)	12µM	–	12µM	?
SMILES	Pf growth 96h	AMA1-RON2 inh	Pf growth 48h	HCV inhibitor
COc1ccc(NC(=O)CC2SC(=N)N(c3ccccc3)C2=O)c(OC)c1 (stereo not given)	–	–	–	–
CC[N+](C)(CC)CCCOC(=O)C(O)(c1ccccc1)C1CCCCC1 (stereo not given)	–	–	4.15µM	–
COC(=O)C1=CN(CC2CCCO2)C=C(C(=O)OC)C1c1ccsc1 (stereo not given)	·	–	?	–
Cn1nc(C(F)(F)F)c(-c2ccccc2)c1NC(=O)CCC(=O)O	–	–	–	–
COc1ccccc1N1CCN(CC(=O)Nc2nc(C)c(C(=O)N(C)C)s2)CC1	14.7µM	–	–	–
O=C(Cn1cc([N+](=O)[O-])cn1)NCCc1nc2ccccc2[nH]1	9.28µM	–	–	–
CCOC(=O)C(O)(c1ccc(N(C)C(=O)c2ccc(Cl)c(Cl)c2)cc1)C(F)(F)F (stereo not given)	10µM	–	?	–
COCCN(Cc1ccccc1)C(=O)c1cccc(S(=O)(=O)N2CCCc3ccccc32)c1	–	–	?	10µM
COc1ccc(-c2nc(CCNC(=O)c3cccs3)cs2)cc1	?	–	–	35.5µM
CC(C)(C)n1ncc2c(=O)n(CC(=O)NCc3ccc(F)cc3)cnc21	13.1µM	–	–	–
CC(=O)O[C@H]1[C@H](O)[C@H](Oc2c(O)c(C)c3c4c2[C@@H](C)CC[C@@H]4[C@@H](C)C[C@H]3C=C(C)C)O[C@@H](C)[C@H]1O	·	–	·	–

Source: PubChem BioAssay
